From the supplement of paper PMC9135407
Counter-ions that a name gives are not always drawn. The whole screen tested about 5,800 compounds, of which about 620 (11%) showed activity. This excerpt belongs to a sample that is enriched for actives. A number with no mark means an inactive call.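 How the source made its calls: active = score above a cut-off or among the top three wells of a plate; in these data no inactive exceeds 0.85.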

Test system: primary human hepatic stellate cells (donor 1)
Assay: scaled lipid accumulation score (0 = DMSO-like, 1 = nortriptyline-like); higher = stronger HSC inactivation (lipid re-accumulation), active = hit call of the paper
Conditions: 48 h
Experimental: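 Primary lipid accumulation screen in primary human hepatic stellate cell myofibroblasts (donor 1, passage 8) in 384-well plates. 100 nL of library compound was pin-transferred into 30 µL medium in duplicate, and cells were treated for 48 h. The 'Scaled' score combines distance from plate baseline, toxicity and reproducibility penalties, and is normalised to nortriptyline (positive) and DMSO (negative) controls on each plate. A hit is defined as scaled >0.85 or among the top 3 wells per plate.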

[1] = library stock concentration: 10 mM
[2] = library stock concentration: 3.33 mM
[3] = library stock concentration: 80 uM
[4] = library stock concentration: 400 uM
[5] = library stock concentration: 2 mM
[6] = library stock concentration: 1 mM

SMILES: NC(N)=NCCNS(=O)(=O)c1cccc2cnccc12
- scaled lipid accumulation score (library stock concentration: 17 mM): 0.047

SMILES: Cl.Cl.O=S(=O)(NCCNC/C=C/c1ccc(Br)cc1)c1cccc2cnccc12 [H 89 dihydrochloride]
- scaled lipid accumulation score [1]: 1.26 (active)

SMILES: CNCCNS(=O)(=O)c1cccc2cnccc12 [H-8, Dihydrochloride]
- scaled lipid accumulation score [2]: ≤ 0

SMILES: O=S(=O)(NCCNC/C=C/c1ccc(Br)cc1)c1cccc2cnccc12 [H-89, Dihydrochloride]
- scaled lipid accumulation score [2]: ≤ 0

SMILES: O=S(=O)(NCCNC/C=C/c1ccc(Br)cc1)c1cccc2cnccc12 [listing 1 of 2 here]
- scaled lipid accumulation score [3]: ≤ 0
- scaled lipid accumulation score [4]: ≤ 0
- scaled lipid accumulation score [5]: 0.134

SMILES: O=S(=O)(NCCNCC=Cc1ccc(Br)cc1)c1cccc2cnccc12
- scaled lipid accumulation score [2]: 0.01
- scaled lipid accumulation score [1]: 0.542

SMILES: O=S(=O)(NCCNC/C=C/c1ccc(Br)cc1)c1cccc2cnccc12 [listing 2 of 2 here]
- scaled lipid accumulation score [1]: 0.989 (active)

SMILES: NC(N)=NCCNS(=O)(=O)c1cccc2cnccc12 [HA 1004, Dihydrochloride]
- scaled lipid accumulation score [2]: ≤ 0

SMILES: CNCCNS(=O)(=O)c1cccc2cnccc12 [H-8 dihydrochloride]
- scaled lipid accumulation score [1]: 0.048

SMILES: CCCCCC(=O)CC[C@H]1[C@H](O)CC(=O)[C@@H]1C/C=C\CCCC(=O)O [13,14-dihydro-15-keto Prostaglandin E2]
- scaled lipid accumulation score [6]: ≤ 0

SMILES: O=C1NC(=O)c2cc(Nc3ccc(F)cc3)c(Nc3ccc(F)cc3)cc21
- scaled lipid accumulation score [1]: ≤ 0

SMILES: CC1=C(C(=O)OCCN(Cc2ccccc2)c2ccccc2)C(c2cccc([N+](=O)[O-])c2)C(P2(=O)OCC(C)(C)CO2)=C(C)N1 (stereo not drawn) [Efonidipine hydrochloride monoethanolate]
- scaled lipid accumulation score [1]: ≤ 0

SMILES: COc1ccccc1CNC1CCCNC1c1ccccc1 (stereo not drawn)
- scaled lipid accumulation score [1]: 0.474

SMILES: CCCCC[C@H](O)/C=C/C=C\C=C\C=C\[C@@H](O)[C@@H](O)CCCC(=O)O [Lipoxin A4]
- scaled lipid accumulation score (library stock concentration: 100 uM): ≤ -0.021

SMILES: CC(C)N(CCCNC(=O)Nc1ccc(C(C)(C)C)cc1)C[C@H]1O[C@@H](n2cc(Br)c3c(N)ncnc32)[C@H](O)[C@@H]1O [listing 1 of 2 here]
- scaled lipid accumulation score [1]: 1.12 (active)

SMILES: CC(C)N(CCCNC(=O)Nc1ccc(C(C)(C)C)cc1)C[C@H]1O[C@@H](n2ccc3c(N)ncnc32)[C@H](O)[C@@H]1O
- scaled lipid accumulation score [2]: 0.204
- scaled lipid accumulation score [1]: 0.636

SMILES: CC(C)N(CCCNC(=O)Nc1ccc(C(C)(C)C)cc1)C[C@H]1O[C@@H](n2cc(Br)c3c(N)ncnc32)[C@H](O)[C@@H]1O [listing 2 of 2 here]
- scaled lipid accumulation score [2]: 0.805

SMILES: CCCCCCCC/C=C/CCCCCCCC(=O)Nc1c(C(C)C)cccc1C(C)C [Oleic Acid-2,6-diisopropylanilide]
- scaled lipid accumulation score [6]: ≤ 0

SMILES: CCCCCCCCCCCCCCCCC(=O)NCCO [Heptadecanoyl Ethanolamide]
- scaled lipid accumulation score [6]: ≤ 0

SMILES: C[C@@H](Oc1cc(-n2cnc3ccc(CN4CCN(C)CC4)cc32)sc1C(N)=O)c1ccccc1C(F)(F)F [listing 1 of 3 here]
- scaled lipid accumulation score [2]: 1.22 (active)

SMILES: CC(C)c1cc(C(=O)N2Cc3ccc(CN4CCN(C)CC4)cc3C2)c(O)cc1O
- scaled lipid accumulation score [2]: 0.544
- scaled lipid accumulation score [1]: 0.828

SMILES: COc1cc2ncn(-c3cc(OCc4ccccc4C(F)(F)F)c(C(N)=O)s3)c2cc1OC [listing 1 of 2 here]
- scaled lipid accumulation score [3]: ≤ 0
- scaled lipid accumulation score [4]: ≤ 0
- scaled lipid accumulation score [5]: ≤ 0
- scaled lipid accumulation score [1]: 0.764

SMILES: COc1cc2ncn(-c3cc(OCc4ccccc4C(F)(F)F)c(C(N)=O)s3)c2cc1OC [listing 2 of 2 here]
- scaled lipid accumulation score [1]: 0.992 (active)

SMILES: C[C@@H](Oc1cc(-n2cnc3ccc(CN4CCN(C)CC4)cc32)sc1C(N)=O)c1ccccc1C(F)(F)F [listing 2 of 3 here]
- scaled lipid accumulation score [5]: 0.915 (active)
- scaled lipid accumulation score [1]: 1.2 (active)

SMILES: COc1cc2ncn(-c3cc(OCc4ccccc4S(C)(=O)=O)c(C#N)s3)c2cc1OC [IKK-3 Inhibitor IX]
- scaled lipid accumulation score [2]: ≤ 0

SMILES: C[C@@H](Oc1cc(-n2cnc3ccc(CN4CCN(C)CC4)cc32)sc1C(N)=O)c1ccccc1C(F)(F)F [listing 3 of 3 here]
- scaled lipid accumulation score [3]: ≤ 0
- scaled lipid accumulation score [4]: 0.039
- scaled lipid accumulation score [1]: 0.788

SMILES: O=C1N(c2ccccc2)c2ccccc2C1(Cc1ccncc1)Cc1ccncc1
- scaled lipid accumulation score [1]: ≤ 0

SMILES: O=C1N(c2ccccc2)c2ccccc2C1(Cc1ccncc1)Cc1ccncc1 [Linopirdine dihydrochloride]
- scaled lipid accumulation score [1]: ≤ -0.001

SMILES: O=C1N(c2ccccc2)c2ccccc2C1(Cc1ccncc1)Cc1ccncc1 [Linopirdine]
- scaled lipid accumulation score [1]: ≤ -0.051

SMILES: O=C(O)c1ccc(-c2ccc3cc(O)c(C45CC6CC(CC(C6)C4)C5)cc3c2)cc1
- scaled lipid accumulation score [1]: 0.021

SMILES: CC[C@H]1OC(=O)[C@H](C)C(=O)[C@H](C)[C@@H](O[C@@H]2O[C@H](C)C[C@H](N(C)C)[C@H]2O)[C@](C)(OC)C[C@@H](C)C(=O)[C@H](C)[C@H]2N(CCCCn3cnc(-c4cccnc4)c3)C(=O)O[C@]12C
- scaled lipid accumulation score [1]: 0.448

SMILES: CC[C@H]1OC(=O)[C@H](C)C(=O)[C@H](C)[C@@H](O[C@@H]2O[C@H](C)C[C@H](N(C)C)[C@H]2O)[C@](C)(OC)C[C@@H](C)C(=O)[C@H](C)[C@H]2N(CCCCn3cnc(-c4cccnc4)c3)C(=O)O[C@]12C [Telithromycin]
- scaled lipid accumulation score [1]: ≤ -0.027

SMILES: CCCCC[C@H](O)/C=C/[C@H]1C=CC(=O)[C@H]1C/C=C\CCCC(=O)O [8-iso Prostaglandin A2]
- scaled lipid accumulation score [6]: ≤ 0

SMILES: CCCCCCCCCCCCCC(=O)N[C@H](CO)[C@H](O)c1ccc([N+](=O)[O-])cc1
- scaled lipid accumulation score [6]: 0.012

SMILES: CC(C)C[C@@H](/C=C/S(C)(=O)=O)NC(=O)[C@H](CC(C)C)NC(=O)[C@H](CC(C)C)NC(=O)OCc1ccccc1
- scaled lipid accumulation score (library stock concentration: 9.1 mM): 0.738

SMILES: OC1CCC(Nc2ncc3nc(Nc4c(F)cc(F)cc4F)n([C@@H]4CCOC4)c3n2)CC1 (stereo partly drawn)
- scaled lipid accumulation score [3]: ≤ 0
- scaled lipid accumulation score [4]: ≤ 0
- scaled lipid accumulation score [5]: ≤ 0
- scaled lipid accumulation score [1]: ≤ 0

SMILES: O=C1O/C(=C/Br)CC[C@@H]1c1cccc2ccccc12 [(R)-Bromoenol lactone]
- scaled lipid accumulation score [6]: 0.064

SMILES: CCOC(=O)C1(CCCCCCOc2ccc(Cl)cc2)CO1 (stereo not drawn)
- scaled lipid accumulation score [1]: ≤ 0

SMILES: O=C(O)CCC/C=C\C[C@@H]1[C@@H](/C=C/[C@@H](O)Cc2ccccc2)[C@H](O)C[C@@H]1O [16-phenyl tetranor Prostaglandin F2.alpha.]
- scaled lipid accumulation score [6]: ≤ 0
